Experimental data reported in PubChem BioAssay (NCATS).
Results filed as inconclusive are left out. Unmarked numbers belong to inactive results. Calls of active or inactive are those of the source. Calls come from the whole dose curve; as a rule, active = well fitted inhibition curve with a large enough effect; inconclusive = small, poorly fitted or top-dose-only effect; inactive = flat fitted curve, though single readings scatter.

Tested on: CRL-7250
Experiment: Cytotoxic Profiling of Annotated Libraries Using Quantitative High-Throughput Screening (AID 1296008); note: nearly all actives have a fitted effect of over 60% in size
Conditions: Five cell lines viability, CellTiter-Glo ATP luminescence, 48-72 h; max response: hits give low values
Outline: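 Cytotoxicity was measured as CellTiter-Glo ATP luminescence, read after 10 min at room temperature. Compound treatment of the cells lasted 48 or 72 hr at 37 degrees Celsius in a qHTS format.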
% is set by controls: 0 for no effect and ±100 for the full control effect; potency is the fitted concentration of half-maximal effect.

SMILES | max response [%] | outcome | Potency
COc1cc(N)c(Cl)cc1C(=O)NC[C@@H]1CCN2CCC[C@@H]12 | -16.7 | – | –
CC1=C(/C=C/C(C)=C\C=C\C(C)=C/C(=O)O)C(C)(C)CCC1 | -50.6 | – | –
C=C(CO)C12OC1C1(C)C(=CC2=O)C(O)C(O)CC1C (stereo not given) | -0.172 | – | –
CC1=CCC2C(C)(C)CCC[C@]2(C)[C@@]12CC[C@](C)(CC(=O)O)O2 (stereo not given in full) | -19.8 | – | –
Cc1nc(C)c(-c2ccc(C3CCC(CC(=O)O)CC3)cc2)nc1C(N)=O (stereo not given) | 0.3 | – | –
O=S(=O)(NC1CCC(c2cc(F)ccc2F)(S(=O)(=O)c2ccc(Cl)cc2)CC1)C(F)(F)F (stereo not given) | – | inactive | –
COC(=O)C[C@H]1[C@]2(C)C3=C(C)[C@H](c4ccoc4)C[C@H]3O[C@@H]2[C@H](OC(C)=O)C2[C@](C)(C(=O)OC)C=CC(=O)[C@@]21C (stereo not given in full) | 0.289 | – | –
C=CC(C)(O)CC/C=C(\C)C(=O)OC1C(O)C(CO)OC(OC(=O)C23CCC(C)(C)CC2C2=CCC4C5(C)CCC(OC6OC(COC7OCC(OC(C)=O)C(O)C7OC7OC(COC(C)=O)C(O)C(O)C7O)C(O)C(O)C6O)C(C)(C)C5CCC4(C)C2(C)C(O)C3O)C1OC1OCC(OC2OCC(O)C(OC3OCC(O)C(O)C3O)C2O)C(O)C1O (stereo not given) | -9.65 | – | –
C=C[C@H]1C(O[C@@H]2O[C@H](CO)[C@@H](O)[C@H](O)[C@H]2O)OC=C2C(=O)N3CCc4c([nH]c5ccccc45)C3CC21 (stereo not given in full) | – | inactive | –
CN(C)c1nc(NC2CCC(NCCc3ccc(Br)cc3OC(F)(F)F)CC2)nc2ccccc12 (stereo not given) | – | – | 18.4 µM (active)
